Experimental data: PubChem BioAssay (NCI)
Compounds without any hit were thinned out: in the full panel of roughly 83,000, 20% have a hit.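 Activity criterion: percent growth below 10, measured after cells in 96-well plates were exposed to a single compound concentration for 48 hours.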 The source made the active and inactive calls.

System: SR leukemia
Assay: NCI-60 one-dose screen, 48 h (100 = growth as untreated, 0 = no growth, -100 = all killed)
Details: 10 µM unless noted

SMILES | growth
CSc1ccc(-c2n[nH]nc2-c2cc3ccccc3s2)cc1 | 24.9% (inactive)
Clc1ccc2c(NCCCNc3nc(-n4ccnc4)nc4ccccc34)ccnc2c1 | 58.4% (inactive)
CN1CCN(c2nc(NCCCNc3ccnc4cc(Cl)ccc34)c3ccccc3n2)CC1 | -25.3% (active)
CN(C)c1ccc(NC(=O)c2ccc(/C=C/C(=O)c3ncc[nH]3)cc2)cc1 | 5.75% (active)
COc1ccc(S(=O)(=O)N2CCCCC2)cc1NC(=O)c1[nH]c(C)c2c1CCCCC2=O | 34.3% (inactive)
CCn1c(O)c(/C=N/NC(=O)C(C)c2ccc(CC(C)C)cc2)sc1=S (stereo not drawn) | 26.3% (inactive)
Cc1nn(-c2cc(=O)[nH]c3ccc(Cl)cc23)c(N)c1C#N | 121% (inactive)
O=C1/C(=C(/c2ccccc2)N2CCOCC2)Cc2ccccc21 | 26.6% (inactive)
O=C(COc1cccc(/C=C2\COc3ccccc3C2=O)c1)Nc1nccs1 | -73.8% (active)
CCN=C1C=CC(=C(c2ccc(N)cc2)c2ccc(N(CC)CC)c(C)c2)C=C1 | -17.6% (active)
O=C(C(=O)c1ccc2c(c1)OCO2)c1ccc2c(c1)OCO2 | 106% (inactive)
COc1ccc(/C=C2\Oc3cc(OCCCCN4CCCC4)ccc3C2=O)cc1 | -25.3% (active)
COc1cc(-c2nn(-c3ccc(Br)cc3)cc2C(=O)O)ccc1O | 84.1% (inactive)
O=c1ccccc(-c2ccc(-c3ccco3)cc2)c1O | 10% (inactive)
Cn1cc(C(=O)c2nc(-c3c[nH]c4ccc(Br)cc34)no2)c2cc(F)ccc21 | 101% (inactive)
COc1ccc(O)c(N=Nc2nccs2)c1 | 13.4% (inactive)
CCc1nc(N)nc(N)c1C#CC(C)c1cc(-c2ccnc(C)c2)c2oc(C)nc2c1 (stereo not drawn) | 3.38% (active)
CC(=O)Nc1ccc(-n2c(O)c(/C=N/NC(=O)Cc3ccccc3Nc3c(Cl)cccc3Cl)sc2=S)cc1 | 72.9% (inactive)
O=Nc1c(O)c(Cl)cc2ccccc12 | 71.7% (inactive)

SMILES | growth
FC(F)(F)c1ccc(-c2cn3nc(-c4c[nH]c5ccc(Br)cc45)sc3n2)cc1 | 85.9% (inactive)
Cn1cc(-c2nonc2-c2c[nH]c3ccccc23)c2cccnc21 | 23.5% (inactive)
Cn1cc(-c2nonc2-c2cn(C)c3ccc(F)cc23)c2ccccc21 | 31.3% (inactive)
Brc1ccc(-c2csc(Nc3ccccn3)n2)cc1 | 68.8% (inactive)
Clc1ccc2c(NCCNc3nc(N4CCOCC4)nc4ccccc34)ccnc2c1 | -23.5% (active)
COc1ccc(-c2cc(-c3ccc(Nc4ccnc5cc(Cl)ccc45)cc3)nc(N3CCOCC3)n2)cc1 | -18% (active)
COc1cc2c(cc1-c1c(C)noc1C)ncc1nc(C3CCCC3)n([C@H](C)COC(F)F)c12 | 18.7% (inactive)
CCOc1cc2ncc(C#N)c(Nc3ccc(OCc4cccc(F)c4)c(Cl)c3)c2cc1NC(=O)CCCCC1CCSS1 (stereo not drawn) | 92.4% (inactive)
Oc1ccccc1-c1nnc(CNc2ccc(Cl)cc2)o1 | 10.4% (inactive)
COc1cc2c(cc1-c1c(C)noc1C)ncc1nc(C3CCCCC3)n([C@H](C)COC(F)F)c12 | 17.9% (inactive)
COc1cc(/C=C/C(=O)Nc2cccnc2Nc2ccc(F)cc2)cc(OC)c1OC | 82.5% (inactive)
Cn1c(NCCc2ccc(O)c(O)c2)nc2c1c(=O)n(Cc1ccc(Cl)c(Cl)c1)c(=O)n2C | 56% (inactive)
Cc1ccc(C2=NN3C(C2)c2cc(Br)ccc2OC32CCN(Cc3ccccc3)CC2)o1 (stereo not drawn) | 90.2% (inactive)
O=C1/C(=C/C(Cl)=C/c2ccccc2)SC(=S)N1CCc1ccc(O)cc1 | 13.3% (inactive)
NC(=O)c1cc(Br)ccc1NC(=O)/C=C/c1ccccc1 | -10.1% (active)
CC(O)CN(CC(C)O)c1ccc2c(c1)Cc1cc([N+](=O)[O-])ccc1-2 (stereo not drawn) | 62.5% (inactive)
C=C1C(=O)O[C@H]2[C@H]1CC/C(COC(=O)c1cc3cc(OC)ccc3[nH]1)=C\CC[C@@]1(C)O[C@@H]21 | -21.1% (active)
COc1cc(C(=O)/C=C/c2cccnc2Nc2ccc(Cl)cc2)cc(OC)c1OC | 5.22% (active)
O=c1cc(CSc2nnc(SCc3cc(=O)oc4c3ccc3ccccc34)o2)c2ccc3ccccc3c2o1 | 91.7% (inactive)
